Laboratory results published in PubChem BioAssay AID1626 (SRMLSC, 2009).
In all, about 220,000 compounds went through this assay and about 2,000 (0.91%) were called active. Inconclusive results (about 2%) are left out. Rule as the data show it: inconclusive = inhibition above about 80% without an active follow-up result; inactive = below that; test concentration not stated here. Only a sample is shown. Potency and affinity values are given separately.

Assay: M. tuberculosis H37Rv growth inhibitors, H37Rv strain (AID 1626);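 also: bacteria incubated seven days before Alamar blue readout; 0% = bacteria only wells and 100% = bacteria with antibiotic wells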
Conditions: active compounds read high, concentration not given here

Q: Which inhibition does the source give for `CS(=O)(=O)c1ccc2nc(NC(=O)C3CCCO3)sc2c1` (stereo not given) here?
A: -7.03% (inactive)

Q: With `CCN(Cc1nc2ccccc2c(=O)[nH]1)Cc1nc2cc(OC)c(OC)cc2c(=O)[nH]1` as the molecule, how does the inhibition read?
A: -5.3% (inactive)

Q: Which inhibition does the source give for `CSc1ccc(CN(C)Cc2nc3ccccc3c(=O)[nH]2)cc1` here?
A: -5.14% (inactive)

Q: For `CCN(Cc1cc(=O)n2ccsc2n1)Cc1nc2ccccc2c(=O)[nH]1`, which inhibition is on record?
A: -0.5% (inactive)

Q: For `COc1cc2nc(CN(C)Cc3nc4ccccc4c(=O)[nH]3)[nH]c(=O)c2cc1OC`, which inhibition is on record?
A: -3.41% (inactive)

Q: For `Cc1nn(CC(=O)NC(C)c2ccccc2)c(=O)c2ccccc12` (stereo not given), which inhibition is on record?
A: -2.29% (inactive)

Q: For `CC1Cc2ccccc2N1C(=O)CSc1nc2c(c(=O)n(C)c(=O)n2C)n1Cc1ccc(F)cc1` (stereo not given), which inhibition is on record?
A: -3.29% (inactive)

Q: For `COCCn1c(NC(=S)NC(=O)C23CC4CC(CC(C4)C2)C3)cc(=O)[nH]c1=O`, which inhibition is on record?
A: -0.61% (inactive)

Q: For `COC(=O)c1cccc(-n2c(CCC(=O)O)ccc2-c2cccs2)c1`, which inhibition is on record?
A: 6.42% (inactive)

Q: For `CN(/N=C/c1ccc([N+](=O)[O-])o1)c1ccccc1`, which inhibition is on record?
A: 1.22% (inactive)

Q: For `CCN(CC)c1ccc(N=Cc2ccccc2[N+](=O)[O-])cc1`, which inhibition is on record?
A: 15.5% (inactive)

Q: For `COc1ccc(/C=C/CN2CCCC(CO)(Cc3cccc(Cl)c3)C2)cc1` (stereo not given), which inhibition is on record?
A: 2.62% (inactive)

Q: Which inhibition does the source give for `COc1cccc(CC2(CO)CCCN(C/C=C/c3ccccc3OC)C2)c1` (stereo not given) here?
A: 39.9% (inactive)

Q: For `NC(=S)NC1CC2C=CC1C2` (stereo not given), which inhibition is on record?
A: -6.06% (inactive)

Q: Which inhibition does the source give for `CN1CCN(S(=O)(=O)c2cccc(C(=O)Nc3nccs3)c2)CC1` here?
A: -4.26% (inactive)

Q: For `O=C1NC(=O)/C(=C/c2cccc(O)c2)N1`, which inhibition is on record?
A: 8.98% (inactive)

Q: Which inhibition does the source give for `O=C(COC(=O)Cc1ccccc1F)Nc1ccc(SC(F)F)cc1` here?
A: 91.8% (inactive)

Q: With `O=C(Cc1ccccc1)Nc1ccc(SC(F)F)cc1` as the molecule, how does the inhibition read?
A: 1.19% (inactive)

Q: With `O=C(O)CC/C(=N/NC(=O)c1cccs1)c1ccccc1` as the molecule, how does the inhibition read?
A: 7.05% (inactive)

Q: With `COc1ccc(C[C@H]2CN3C(=NC[C@H]3C)N2CCNC(=O)CCC2CCCCC2)cc1` as the molecule, how does the inhibition read?
A: -3.43% (inactive)

Q: With `O=C(CCC1CCCCC1)NCCN1C2=NC[C@H](Cc3ccccc3)N2C[C@H]1Cc1ccc(O)cc1` as the molecule, how does the inhibition read?
A: 9.81% (inactive)

Q: With `O=C(CCC1CCCCC1)NCCN1C2=NC[C@@H](Cc3ccccc3)N2C[C@H]1Cc1ccc(O)cc1` as the molecule, how does the inhibition read?
A: 39.5% (inactive)

Q: With `COc1ccc(C[C@H]2CN3C(=NC[C@@H]3C)N2CCNC(=O)CCC2CCCCC2)cc1` as the molecule, how does the inhibition read?
A: -3.39% (inactive)

Q: For `NC(=O)c1nn(-c2ccccc2)nc1NC(=O)Cn1nnc(-c2ccccc2)n1`, which inhibition is on record?
A: 9.3% (inactive)

Q: For `Cc1ccc(CS(=O)(=O)Cc2ccc(C(=O)NCc3cccs3)o2)cc1`, which inhibition is on record?
A: 3.64% (inactive)
